# Results published in the supplement of paper PMC6555819.
# Legend:
# Assay in all cases: PBM binding z-score (relative to random genomic background probes); higher = stronger binding; sequences stand for … in GC…GCGATTGACAGCGTAGAATGAAGG
# [1] = test system: RARb homodimer (NR concentration 270 nM)
# Method in brief: (§1)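 Custom Agilent 4×180K protein-binding microarrays carried double-stranded probes, each with a 34-nt variable region. These regions held direct-repeat seeds, single-nucleotide variants, half-site ablations and random human genomic background sequences. Ligand-free nuclear receptor dimers were incubated on the arrays for 1 h, antibodies against each partner (one per run) detected binding, and scanned fluorescence was regression-normalized. Binding z-scores take the random background probes as reference.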
# [2] = test system: RARg:RXRa (NR concentration 270 nM, RXRa partner concentration 90 nM)
# Method in brief: as §1
# [3] = test system: RARg homodimer (NR concentration 270 nM)
# Method in brief: as §1
# [4] = test system: RXRa DBDmut IVT, anti-RXR (DBD mutation: RXRa K156A/R161A, NR concentration 90 nM)
# Method in brief: as §1
# [5] = test system: RXRa homodimer (NR concentration 180 nM)
# Method in brief: as §1
# [6] = test system: THRa:RXRa (NR concentration 90 nM, RXRa partner concentration 90 nM)
# Method in brief: as §1
# [7] = test system: THRa homodimer (NR concentration 90 nM)
# Method in brief: as §1
# [8] = test system: VDR:RXRa (NR concentration 270 nM, RXRa partner concentration 90 nM)
# Method in brief: as §1
# [9] = test system: VDR homodimer (NR concentration 270 nM)
# Method in brief: as §1
Sequence,PBM binding z-score [1],PBM binding z-score [2],PBM binding z-score [3],PBM binding z-score [4],PBM binding z-score [5],PBM binding z-score [6],PBM binding z-score [7],PBM binding z-score [8],PBM binding z-score [9]
CCTACTGGGCCACCAAAGGTCATTGATTCAGTGA,4.49,4.61,4.52,0.43,5.36,3.67,0.763,4.13,2.66
CCTTACGGGTCACTCCAGGTTATAGTATCGGAGT,3.16,4.38,4.25,1.55,4.67,5.23,0.63,4.39,1.7
GGAACGAGGGCTTTCGAGTTGATAGCATGGCGAT,-0.798,-0.258,-0.353,0.228,-0.0785,0.893,-0.983,-0.0757,0.344
TCACGGAGGACACGAAGGTCAGAGCTTTCCAGAG,3.7,3.41,3.86,0.991,1.91,2.73,0.917,2.33,1.42
ACTAGCAGGCCAAGGGTCACTCAGGATTAGTCCG,3.78,4.35,3.59,0.461,4.24,2.7,0.0494,3.03,1.22
ATCTCTGGGTAAGACTCAGTTCAGTGAAGAACGC,0.372,0.252,0.292,0.0786,-0.0436,0.589,0.517,0.528,1.27
AGAATGAAGTTATTAAGATCAGGGAATTGCGGTC,-0.379,-0.168,-0.0523,-0.232,0.116,-0.108,-0.315,-0.316,-0.263
GCGACTGTGGCATCAGCAGGTTACCATAACTTAA,0.205,-0.1,-0.291,-0.209,0.187,0.277,0.0891,-0.319,-0.501
ACAGACGGGTGATGAAGGTAACTCAGGCTATCAT,-0.00116,-0.0351,0.218,-0.512,0.0942,0.536,0.269,0.177,-0.203
AGAACGAGGGCACGCTGAGATGATAGCAGAGTAG,1.2,1.91,2.21,1.8,1.41,1.48,-0.0737,0.702,0.452
GGAACCAGGGCAAAGTTGATAGCATCTGTCGACG,1.67,1.34,1.41,1.03,1.12,1.18,0.549,0.607,0.747
TCTTGTAGATCAAGCAGGTTTAGAAAGCCTGAGT,-0.518,-0.361,-0.474,0.521,-0.16,-0.173,-0.583,0.444,0.0833
CGTCCAAGGTCAAGGTCAGAGAAAGAGACTCGAA,4.83,6.78,7.97,3.66,6.72,4.16,3.41,4.57,3.04
CTTCCAAGGTCAATGCTAGGTCAGTGAAAGCATT,4.79,7.32,6.93,3.55,5.39,4.33,3.09,4.72,2.95
ACCTCTAGGTAACCAAGTTCAGTGAATGCCGAAC,1.28,0.433,0.365,0.736,0.358,1.25,0.385,3.96,2.26
TCTTGTAGATCAACAGGAAGTTAAGAAAGATCGA,-0.828,-0.328,-0.339,0.508,-0.0187,-0.307,-1.05,-0.0912,-0.551
TCTTGTAGATCAAAGGTTAAGAAGGCCGAAGCCT,1.58,1.95,0.702,0.627,3.37,1.51,-0.402,2.65,0.0638
CAAACTAGGTCATCCAGGACAGTGAATACATTGA,3.12,4.15,4.93,2.37,3.09,3.76,2.38,4.58,2.21
AGTCAAAGTTCATTTAGGTAACGTAAGATATGCT,3.77,5.03,5.39,4.96,4.35,3.29,1.03,4.97,5.45
CAAACTAGGTCACGAACGGTCAAAGTCGAATGAC,4.43,5.69,6.24,1.66,4.56,4.08,1.74,4.04,1.44
CAAACTAGGTCAAGAGGTTAAAGTCCGCTTCCCG,4.23,6.18,5.49,1.61,5.2,3.36,1.36,4.18,1.86
CGTCCTAGGTCAATGCTAGGTCAGTGAAAGCATT,4.16,6.16,5.14,1.83,2.57,3.94,1.73,3.02,0.909
ATATATAGGTTATCGGGTCATTCAGTTTGCGCAT,3.49,3.74,2.97,2.18,4.13,3.51,3.2,5.37,4.39
CCTACTGCGCCAAAAAGGTCATTGATGCCGATAA,4.48,4.82,4.32,1.65,5.56,3.04,1.34,4.94,3.24

Sequence,PBM binding z-score [1],PBM binding z-score [2],PBM binding z-score [3],PBM binding z-score [4],PBM binding z-score [5],PBM binding z-score [6],PBM binding z-score [7],PBM binding z-score [8],PBM binding z-score [9]
TAGCGTAGGTCATGGGCCAGTATACCACGCGAAC,2.74,4.61,4.67,-0.189,4.73,2.38,-0.142,2.24,0.0635
CAAACTAGGTCAGGGTCAAAGTCGGTTTGTGCCA,4.45,5.19,5.4,2.77,5.47,3.89,2.25,4.97,4.18
CGTCCAAGGTCAATGCTAGGTCAGTGAAAGCATT,4.88,7.68,6.83,3.85,5.28,4.31,2.74,4.81,3.1
CGGACTGGGGCAAGGTTACCATAACGCACAGCCA,1.45,1.34,1.4,-0.765,1.28,1.48,0.546,0.267,0.0512
TGAATGAGATTATAAGATCAGGGAACGTTGCAAA,-1.01,-0.048,0.172,-1.08,-0.35,-0.424,-1.28,-0.491,-0.262
TGAATGAGGTTCAAGATCAGGGAACGTGGCGTCG,0.237,1.24,0.706,2.14,1.66,0.882,-0.612,1.56,1.64
CCACCAAGGTGAACAAGGTCGTTGATTACTATTC,2.39,2.05,1.62,1.32,2.07,3.42,2.4,6.23,3.07
ACCATTAGTTGAGACGAGGGCAACCGATAGGTTG,1.3,0.676,0.629,0.383,0.669,2.63,0.525,0.755,1.04
CCTACTTGGCCAAGGTCATTGATCAGTCAAAGCA,3.78,4.01,3.47,2.56,3.83,3.82,3.07,3.78,3.62
ATATGTAGGTTAGCTGTGGTCATTCAGACTAGGC,1.13,0.752,0.985,0.139,0.643,3.29,-0.0944,0.859,0.494
GCTGCTAGGTCAACTGATGGTCCGCTAAAGCTCG,3.41,4.2,5.3,1.53,2.8,2.73,1.26,1.31,0.106
TCTCGGAGGAAACGAAGGTCAGAGCTTTCCAGAG,2.69,1.88,1.53,-0.239,1.5,1.38,-0.547,0.66,-0.0279
ATCGACAGGTCGAAGGTGAGTATACCCACCCGAA,0.661,1.8,1.51,-0.283,2.37,0.716,-0.432,0.627,-0.198
TCTCGGAGGACACGAAAGGTCAGAGCGCGACATC,4.91,5.18,5.35,1.09,4.3,3.82,1.12,3.45,1.22
TCGAGTAGGTTACCAATGGGGCATTCACCTTTCT,1.29,1.38,0.58,0.49,0.913,0.504,-0.317,0.284,-0.574
AGCCAAAGTTCAGGACGAGGTAACGTAAAGCACG,3.29,4.54,4.18,2.63,3.05,3.87,1.74,2.71,1.79
CCGACTGGGGCAGAAAGCTTACCATACCATCCGG,-0.46,-0.395,-0.221,-0.744,-0.422,-0.808,-0.889,-0.904,-0.719
CCTCGGAGGAAAGAAGGTCAGAGCTGTCCGCTTT,2.71,1.88,1.67,0.0436,1.44,1.93,-0.547,1.09,0.00914
TCATATAGGTAAAGGCTAGGTGAAAGTCCGATCT,0.981,0.769,0.425,1.27,0.971,1.3,0.205,0.546,0.0425
CCTACTGGGCCATTCAGAGGTCATAGATCATATG,3.97,4.15,2.99,0.411,3.98,3.27,1.4,3.64,2.6
ATCTCTAGGTAAAGATAGTTCAGTAAATGCAAAT,1.08,0.439,0.876,0.336,0.446,0.803,0.595,1.22,0.651
ATATGTAGGTTACATCCGGTTCATTCAGGCTATG,1,1.42,1.13,1.95,1.54,2.03,0.768,4.76,4.45
GGAACGAGGGCATTCGAGTTGATCGCATGGCGAT,0.71,1.11,1.52,3.18,0.775,3.44,-0.598,3.61,3.38
TGAATGAGGTTAAAGAGCAGGGAACGTGGCGTCG,0.754,2.13,1.34,1.01,3.19,2.39,0.467,1.4,0.665
